According to PubChem BioAssay:
Entries with a potency or affinity are not part of this list. The source made the active and inactive calls.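 Rule for the calls: active = dose-response curve with midpoint inside the tested range, moderate steepness, significant amplitude and little compound fluorescence or bead-attachment interference; inactive = the rest.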

target: GTPase HRas (Homo sapiens) (UniProt P01112); assay: blockade of GTP loading onto mutant Ras – biochemical, activated mutant, multiplex bead flow cytometry, dose response (AID 1341); details: bead-based flow cytometry, Bodipy-FL-GTP binding; series mostly up to 100 µM; GTP binding signal, % of control: at the top concentration;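 note: GST-tagged constitutively activated Ras mutant immobilized on beads and multiplexed with other GTPases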

GTP binding signal, % of control, inactive:
CCOC(=O)c1c(-c2ccccc2)csc1NC(=O)/C(C#N)=C/c1ccc(O)c(OC)c1 108%
COc1ccc(NC(=O)c2cc3nc(-c4ccccc4)cc(C)n3n2)cc1OC 125%
COc1cccc(NC(=O)NCCCN2CCN(c3ccc(F)cc3)CC2)c1 120%
COc1ccc(CCn2c(C(C)C)nc3c(c(=O)c4ccccc4n3C)c2=O)cc1 140%
O=C(Nc1nc(-c2cccs2)cs1)c1cc2ccccc2oc1=O 147%
Cc1csc(NC(=O)c2cc(=O)[nH]c3ccc(S(=O)(=O)N4CCOCC4)cc23)n1 135%
COc1ccc(OC)c(Nc2nc(-c3sc(N)nc3C)cs2)c1 133%
CCOC(=O)c1nc(Nc2ccc(C(=O)OC)cc2)c2ccccc2n1 132%
CCOC(=O)c1c(NC(=O)/C=C/c2ccc3c(c2)OCO3)sc(C)c1CC 131%
COc1cc2[nH]c(=S)nc(NCCCOC(C)C)c2cc1OC 70.5%
O=C(C1CCCO1)N1CCN(C(=S)Nc2ccccc2C(F)(F)F)CC1 (centres undefined) 91.3%
O=c1c2ccccc2nc2c3ccccc3c(NCCO)nn12 111%
Cc1ccc(Nc2nc(N)c(C#N)c(CC#N)c2C#N)cc1 129%
Cn1c(=O)cc(N2CCOCC2)[nH]c1=O 130%
O=[N+]([O-])c1cc(Cc2ccccc2)cc(C=Nc2ccc(N3CCOCC3)cc2)c1O 78.1%
Cc1cccn2c(=O)c(/C=C3\SC(=S)N(CC(C)C)C3=O)c(NCCCOC(C)C)nc12 202%
CC(C)c1ccc(C(=O)NC2=NCCS2)cc1 86.7%
CCCc1nc2oc3c(=O)[nH]cnc3c2c2c1CCCC2 142%
O=C(NCCc1c[nH]c2ccccc12)c1cccc(S(=O)(=O)Nc2ccccc2Cl)c1 93.6%
O=C(Nn1cc(C(=O)N2CCN(c3ccccc3F)CC2)c2ccccc2c1=O)c1cnccn1 164%
FC(F)(F)c1cccc(NC(=S)NNC(=S)NCc2ccccc2)c1 111%
COc1ccc(S(=O)(=O)N2CCCCC2)cc1NC(=O)c1ccc([N+](=O)[O-])o1 113%
O=C(CSc1ccc2nnc(-c3cccs3)n2n1)N1CCCC1 104%
CC(=O)Nc1ccc(N2C(=O)c3ccc(C(=O)Nc4nnc(SCc5ccc(F)cc5)s4)cc3C2=O)cc1 125%
NS(=O)(=O)c1ccc(-c2ccc(/C=C3\C(=O)Nc4cc(Cl)ccc43)o2)cc1 115%
CCCCCN1CC(O)=C(c2nc(-c3ccc(Cl)cc3)cs2)C1=N 193%
O=c1[nH]c2ccc(S(=O)(=O)NCc3ccccc3)cc2[nH]1 116%
O=S1(=O)N=C(N(CCO)/N=C/c2ccncc2)c2ccccc21 96.5%
N#C/C(=C/c1ccc(N2CCCCCC2)o1)c1ccc(Cl)cc1 229%
CCOc1nnc(C)c2c(C)n(-c3cccc(Cl)c3)nc12 177%
O=C1c2ccccc2-n2c1nc1ccccc1c2=O 141%
CC(C)(C)NC(=O)CSc1nccn1Cc1ccccc1 122%
COc1ccc(S(=O)(=O)Cc2ccc(C(=O)N3CCN(c4cc(Cl)ccc4C)CC3)o2)cc1 80.6%
NC(=O)N=Nc1c(O)[nH]c2c(Br)cc(Br)cc12 143%
Cn1cc(C=C2C(=O)CC(C)(C)CC2=O)c2ccccc21 84.3%
COc1ccc(-c2nn3c(-c4ccco4)nnc3s2)cc1OC 153%
O=c1/c(=C/c2ccc(CNS(=O)(=O)c3ccccc3)o2)sc2n1CCN=2 109%
CCc1nnc(NS(=O)(=O)c2ccc(Nc3ccc4nonc4c3[N+](=O)[O-])cc2)s1 127%
O=C(NC1CC2CCCC(C1)N2C(=O)Nc1ccc(Cl)c(C(F)(F)F)c1)C1CC1 (centres undefined) 178%
